Reference: PubChem BioAssay (Tox21)
“And” between values parts separate entries of the source, which are not always exact repeats. Equal entries are not always repeated. Unmarked numbers belong to inactive results. Results filed as inconclusive are left out. A call without a number means that no potency is given here. The source made the active and inactive calls. Unless noted, calls follow the shape of the dose curve; as a rule, active = well fitted curve in the direction sought with a large enough effect in the repeat runs; inconclusive = weak or mixed curves; inactive = no such curve, though single readings can be large; an effect the other way counts as inactive or inconclusive.

How the values were obtained:
[1] = qHTS assay for small molecule agonists of the p53 signaling pathway (AID 651631; calls by dose curve; also: nearly all actives have a fitted effect of over 15% in size; also: potency is read from the fitted curve at half-maximal effect)
Outline: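 Quantitative high-throughput format: 4,000 p53RE-bla HCT-116 cells/well, 5 h pre-incubation, 16 h compound exposure at 37 °C, 2 h room-temperature substrate step, fluorescence intensity measured.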

[2] = qHTS assay for small molecules that induce genotoxicity in human embryonic kidney cells expressing luciferase-tagged ATAD5 (AID 651632); also: nearly all actives have a fitted effect of over 15% in size; also: potency is read from the fitted curve at half-maximal effect
Outline: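 Concentration-response screen for ATAD5 upregulation in HEK293T luciferase reporter cells; 16 hr treatment at 37C, then luminescence after 30 min with Amplite at room temperature.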

[3] = qHTS assay for small molecule agonists of the p53 signaling pathway - cell viability (AID 651633; calls by dose curve; also: nearly all actives have a fitted effect of over 30% in size; also: potency is read from the fitted curve at half-maximal effect)
Outline: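 Viability counter-read: CellTiter-Glo luminescence (30 min, room temperature) in the same p53RE-bla plates. These plates had been exposed to compounds for 16 h at 37 C.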

[4] = qHTS assay for small molecules that induce genotoxicity in human embryonic kidney cells expressing luciferase-tagged ATAD5 - cell viability (AID 651634; calls by dose curve; also: nearly all actives have a fitted effect of over 25% in size; also: potency is read from the fitted curve at half-maximal effect)
Outline: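 15.5 hr compound or vehicle exposure of HEK293T cells expressing luciferase-tagged ATAD5 at 37C; live-cell protease activity is read by fluorescence after 30 min of CellTiter-Fluor.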

[5] = qHTS assay for small molecule disruptors of the mitochondrial membrane potential - cell viability (AID 720634; calls by dose curve;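 also: human HepG2 liver cancer cells; series mostly up to about 83 µM; nearly all actives have a fitted effect of over 20% in size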)
Outline: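 In this qHTS format, HepG2 cells plated overnight were pinned with compound, incubated 1 hr, and assayed for ATP luminescence with CellTiter-Glo after m-MPI dye addition.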

[6] = qHTS assay for small molecule disruptors of the mitochondrial membrane potential (AID 720635); also: potency is read from the fitted curve at half-maximal effect
Outline: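 Mitochondrial membrane potential tracked with Mito-MPS dye, red aggregates (ex 540/em 590 nm) against green monomers (ex 490/em 535 nm). Compound treatment 1 hr at 37C, dye 30 min in HepG2.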

[7] = qHTS assay to test for compound auto fluorescence at 590 nm (red) in HepG2 cells (AID 720674)
Outline: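 Red autofluorescence (Ex/Em 540/590 nm, Rose Bengal sodium equivalents) was measured in HepG2 cells, 2,000 per well in MEM plus 10% FBS, plated overnight at 37 C. Readings were taken 1 hr after adding 23 nL compound or DMSO, at 37 C and 5% CO2.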

[8] = qHTS assay to test for compound auto fluorescence at 535 nm (green) in HepG2 cells (AID 720675)
[9] = qHTS assay to test for compound auto fluorescence at 460 nm (blue) in HEK293 cells (AID 720678)
Outline: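 HEK293, 2,000 cells/well, 10% dialyzed FBS; attach 4-5 hr 37C; pin compound or DMSO; o/n 37C/5% CO2; fluorescence 405/460 nm; triamterene-equivalent units.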

[10] = qHTS assay to test for compound auto fluorescence at 590 nm (red) in HEK293 cells (AID 720679)
Outline: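 Intensity at 540nm excitation and 590nm emission is reported as Rose Bengal sodium-equivalent autofluorescence. Measurements followed overnight exposure (37C, 5% CO2) of HEK293 cells, 2,000 per well, to 23 nL compound.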

[11] = qHTS assay to test for compound auto fluorescence at 535 nm (green) in HEK293 cells (AID 720680)
[12] = qHTS assay to test for compound auto fluorescence at 460 nm (blue) in HEK293 cell free culture (AID 720681)
Outline: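 Blue fluorescence (Ex 405/Em 460 nm, triamterene-equivalent) was read immediately after pin transfer of compound or DMSO into medium (DMEM, 10% FBS) without cells.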

[13] = qHTS assay to test for compound auto fluorescence at 535 nm (green) in HEK293 cell free culture (AID 720682)
Outline: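 Measurement is a direct plate read of green fluorescence (485 nm in, 535 nm out) after compound addition to serum-supplemented DMEM lacking cells, with fluorescein used to express intensities.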

[14] = qHTS assay to test for compound auto fluorescence at 590 nm (red) in HepG2 cell free culture (AID 720684)
Outline: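 Cell-free; medium MEM + 10% FBS; compound or DMSO added by pintool; read Ex 540/Em 590 nm; Rose Bengal sodium as red reference fluorophore.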

[15] = qHTS assay to test for compound auto fluorescence at 460 nm (blue) in HepG2 cell free culture (AID 720685)
Outline: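 Cell-free plates of MEM plus 10% FBS received 23 nL compound or DMSO vehicle; blue-channel (405/460 nm) intensity scored against triamterene as reference fluorophore.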

[16] = qHTS assay to test for compound auto fluorescence at 535 nm (green) in HepG2 cell free culture (AID 720686)
[17] = qHTS assay to test for compound auto fluorescence at 460 nm (blue) in HepG2 cells (AID 720687)
Outline: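 Blue-channel autofluorescence (Ex/Em 405/460 nm, triamterene-equivalent) was measured after 1 hr compound exposure at 37 C, 5% CO2. Cells were HepG2, plated overnight at 37 C in MEM plus 10% FBS.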

[18] = qHTS assay to test for compound auto fluorescence at 590 nm (red) in HEK293 cell free culture (AID 720683)
Outline: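 Red-channel autofluorescence of compounds in culture medium (DMEM, 10% FBS), no cells, measured at 540/590 nm. Rose Bengal sodium is the reference fluorophore for equivalence.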

[19] = target: Glucocorticoid receptor (Homo sapiens) (UniProt P04150); assay: qHTS assay to identify small molecule agonists of the glucocorticoid receptor (GR) signaling pathway (AID 720691; active = well fitted activation curve with a large enough effect in the signal ratio in the repeat runs, not every such curve was filed as active; the % refers to the signal ratio)
Outline: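 Measures GR pathway activation through a GRE-beta-lactamase reporter stably integrated in HeLa cells, with 18 h compound treatment at 37 C and fluorescence detection using a FRET substrate.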

[20] = target: Glucocorticoid receptor (Homo sapiens) (UniProt P04150); assay: qHTS assay to identify small molecule antagonists of the glucocorticoid receptor (GR) signaling pathway (AID 720692; active = well fitted inhibition curve with a large enough effect in the signal ratio in the repeat runs, not every such curve was filed as active; the % refers to the signal ratio)
Outline: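 Tox21 10K library screened in concentration-response for blockade of dexamethasone (5 nM final)-induced GRE-bla reporter activity in HeLa cells; 18 h treatment, fluorescence read.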

Glucocorticoid receptor (Homo sapiens), sequence (P04150 whole entry, looked up): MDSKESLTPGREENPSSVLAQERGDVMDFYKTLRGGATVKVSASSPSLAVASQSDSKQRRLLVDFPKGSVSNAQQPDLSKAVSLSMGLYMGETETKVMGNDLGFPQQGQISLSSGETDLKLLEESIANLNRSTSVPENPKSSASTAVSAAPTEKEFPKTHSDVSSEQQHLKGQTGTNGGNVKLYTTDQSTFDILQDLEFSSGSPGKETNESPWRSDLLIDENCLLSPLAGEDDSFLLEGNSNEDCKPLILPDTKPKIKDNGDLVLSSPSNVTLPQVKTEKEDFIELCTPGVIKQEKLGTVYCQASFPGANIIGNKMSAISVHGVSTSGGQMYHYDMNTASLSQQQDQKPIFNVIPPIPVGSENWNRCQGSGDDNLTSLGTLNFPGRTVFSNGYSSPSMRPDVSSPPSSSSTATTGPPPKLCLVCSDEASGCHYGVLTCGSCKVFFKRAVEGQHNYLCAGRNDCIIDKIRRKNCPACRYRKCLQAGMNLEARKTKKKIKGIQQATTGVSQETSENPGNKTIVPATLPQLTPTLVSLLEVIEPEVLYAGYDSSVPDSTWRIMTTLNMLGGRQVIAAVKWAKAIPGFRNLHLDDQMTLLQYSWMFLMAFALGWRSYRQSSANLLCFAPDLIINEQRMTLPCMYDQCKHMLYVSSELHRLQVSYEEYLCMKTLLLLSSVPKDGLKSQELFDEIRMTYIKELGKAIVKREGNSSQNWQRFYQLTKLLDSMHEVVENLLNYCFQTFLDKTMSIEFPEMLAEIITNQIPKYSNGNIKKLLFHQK

SMILES	Potency [1]	Potency [2]	Potency [3]	Potency [4]	Potency [5]	Potency [6]	outcome [7]	outcome [8]	Potency [9]	outcome [10]	outcome [11]	Potency [12]	outcome [13]	outcome [14]	outcome [15]	outcome [16]	outcome [17]	outcome [18]	Potency [19]	Potency [20]
CC(C)NC(=O)c1ccccc1N	inactive	inactive	inactive	inactive	inactive	inactive	inactive	inactive	inactive	inactive	inactive	inactive	inactive	inactive	inactive	inactive	inactive	–	–	–
O=C1OC(=O)C2CC=CCC12 (centres undefined)	inactive	inactive	inactive	inactive	inactive	inactive	inactive	inactive	inactive	inactive	inactive	inactive	inactive	inactive	–	inactive	inactive	inactive	inactive	inactive
O=P(c1ccccc1)(c1ccccc1)c1ccccc1	inactive	inactive	inactive	inactive	inactive	–	inactive	inactive	inactive	inactive	inactive	inactive	inactive	inactive	inactive	inactive	inactive	inactive	–	–
Cc1cc(C)n(CO)n1	inactive	inactive	inactive	inactive	inactive	inactive	inactive	inactive	inactive	inactive	inactive	inactive	inactive	–	inactive	inactive	inactive	inactive	inactive	inactive
CC(=O)Nc1ccn(C2COC(COC(=O)c3ccccc3)O2)c(=O)n1 (centres undefined)	3.76 µM (active)	inactive	inactive	inactive	inactive	inactive	inactive	inactive	–	inactive	inactive	inactive	inactive	inactive	inactive	inactive	inactive	inactive	–	–
O=S(=O)(O)c1cc(Cl)c(Cl)cc1Cl	inactive	inactive	inactive	inactive	inactive	–	inactive	inactive	inactive	inactive	inactive	inactive	inactive	inactive	inactive	inactive	inactive	inactive	–	–
FC1(F)C(F)(F)C(F)(F)C2(F)C(F)(C1(F)F)C(F)(F)C(F)(F)C1(F)C(F)(F)C(F)(F)C(F)(F)C(F)(F)C12F (centres undefined)	inactive	inactive	inactive	inactive	inactive	–	inactive	inactive	inactive	inactive	inactive	inactive	inactive	inactive	inactive	inactive	inactive	inactive	inactive	–
CC(C)Oc1ccccc1O	inactive	inactive	inactive	inactive	inactive	inactive	inactive	inactive	inactive	inactive	inactive	inactive	inactive	inactive	inactive	inactive	inactive	inactive	inactive	inactive
O=C(OCCOCCOCCOC(=O)c1ccccc1)c1ccccc1	inactive	inactive	inactive	inactive	inactive	–	inactive	inactive	inactive	inactive	inactive	inactive	inactive	inactive	inactive	inactive	inactive	inactive	inactive	inactive
COc1ccc(C(=O)Nc2ccccc2)cc1[N+](=O)[O-]	inactive	inactive	inactive	inactive	–	2.75 µM (active)	inactive	inactive	inactive	–	inactive	inactive	inactive	inactive	inactive	inactive	inactive	inactive	inactive	inactive
NC(=O)c1ccccc1C(N)=O	inactive	inactive	inactive	inactive	inactive	–	inactive	inactive	inactive	inactive	inactive	inactive	inactive	–	inactive	inactive	inactive	inactive	–	–
OCC(O)c1ccccc1 (centres undefined)	inactive	inactive	inactive	inactive	inactive	–	inactive	inactive	inactive	–	inactive	inactive	inactive	inactive	inactive	inactive	inactive	inactive	–	–
Cc1c(Cl)cccc1Nc1ccccc1C(=O)O	21.1 µM (active)	inactive	18.8 µM (active)	inactive	–	11.9 µM (active)	inactive	inactive	inactive	inactive	inactive	inactive	inactive	inactive	–	inactive	inactive	inactive	–	–
O=[N+]([O-])c1ccccc1CCO	inactive	inactive	inactive	inactive	–	–	inactive	inactive	inactive	inactive	inactive	inactive	inactive	inactive	inactive	inactive	inactive	inactive	inactive	–
O=Cc1ccc([N+](=O)[O-])cc1	inactive	inactive	inactive	inactive	inactive	–	inactive	inactive	inactive	–	inactive	inactive	inactive	inactive	inactive	inactive	inactive	–	inactive	inactive
O=C(c1ccc(Cl)cc1)c1ccc(Cl)cc1	inactive	inactive	inactive	inactive	inactive	–	inactive	inactive	inactive	inactive	inactive	inactive	inactive	inactive	inactive	inactive	inactive	–	–	–
CCCC(=O)OCc1ccccc1	inactive	inactive	inactive	inactive	inactive	–	inactive	inactive	inactive	inactive	inactive	inactive	inactive	–	inactive	inactive	inactive	inactive	–	–
O=C(OC1C[C@H]2CC[C@@H](C1)[N+]21CCCC1)C(O)(c1ccccc1)c1ccccc1 (some centres undefined)	inactive	inactive	inactive	inactive	inactive	–	inactive	inactive	inactive	–	inactive	inactive	inactive	inactive	inactive	inactive	inactive	inactive	–	–
Nc1ncnc2c1ncn2[C@@H]1O[C@H](CO)[C@@H](O)[C@H]1O	inactive	inactive	inactive	inactive	inactive	–	inactive	inactive	inactive	inactive	inactive	inactive	inactive	–	inactive	inactive	inactive	inactive	inactive	–
O=[N+]([O-])c1cccc(I)c1	inactive	inactive	inactive	inactive	–	inactive	inactive	inactive	inactive	inactive	inactive	inactive	inactive	–	inactive	inactive	inactive	inactive	inactive	inactive
O=C(O)CNc1ccccc1	inactive	inactive	inactive	inactive	inactive	–	inactive	inactive	inactive	–	inactive	inactive	inactive	inactive	inactive	inactive	inactive	inactive	inactive	inactive
CC(C)C[C@H](NC(=O)[C@H](Cc1ccccc1)NC(=O)c1cnccn1)B(O)O	15 nM (active) and 9.4 nM (active)	21.1 nM (active) and 18.8 nM (active)	376 nM (active) and 211 nM (active)	376 nM (active) and 94.4 nM (active)	inactive	–	inactive	inactive	inactive	inactive	inactive	inactive	inactive	inactive	–	inactive	inactive	inactive	inactive	–
NCCOCCOCCN	inactive	inactive	inactive	inactive	inactive	–	inactive	inactive	inactive	–	inactive	inactive	inactive	inactive	inactive	inactive	inactive	inactive	inactive	–
CCCCCCCCCCCCN1CCOCC1	inactive	inactive	inactive	inactive	inactive	–	inactive	inactive	inactive	inactive	inactive	inactive	inactive	inactive	inactive	inactive	inactive	–	inactive	inactive
Clc1ccccc1-c1nc(-c2ccncc2)no1	inactive	6.68 µM (active)	inactive	inactive	–	–	inactive	inactive	inactive	inactive	inactive	inactive	inactive	inactive	inactive	inactive	inactive	inactive	inactive	–
CC(=O)Nc1cccc(N)c1	inactive	inactive	inactive	inactive	inactive	–	inactive	inactive	inactive	inactive	inactive	inactive	inactive	inactive	–	inactive	inactive	–	inactive	inactive
O=C(O)c1ccccc1[N+](=O)[O-]	inactive	inactive	inactive	inactive	inactive	–	inactive	inactive	inactive	inactive	inactive	inactive	inactive	inactive	–	inactive	inactive	inactive	inactive	inactive
CO[C@@H]1COCC[C@@H]1N[C@@H]1CC[C@@](C(=O)N2CCc3ncc(C(F)(F)F)cc3C2)(C(C)C)C1	inactive	inactive	inactive	inactive	inactive	–	inactive	inactive	inactive	–	inactive	inactive	inactive	inactive	inactive	inactive	inactive	–	inactive	inactive
O=C(O)CCc1nc2ccccc2[nH]1	inactive	inactive	inactive	inactive	–	inactive	inactive	inactive	inactive	inactive	inactive	inactive	inactive	inactive	–	inactive	inactive	inactive	–	–
CS(C)=O	inactive	inactive	inactive	inactive	inactive	–	inactive	inactive	inactive	inactive	inactive	inactive	inactive	–	inactive	inactive	inactive	inactive	inactive	inactive
